The sample as a whole holds a higher share of hits than the screen did.
Shiga toxin inh = Shiga toxin inhibition | hit rate 9.2% among 290,000 | inhibition, % at 38.7 µM | Vero cells, Shiga toxin protein synthesis inhibition reporter; in the data active means inhibition mostly above about 28%, no sharp cut-off; inactive means mostly below about 43%; further: 0% is about no effect
FBPA Giardia inh = blocks Giardia fructose-bisphosphate aldolase activity | A8B2U2 | hit rate 0.71% among 290,000 | purified Giardia FBPA | Potency, µM (series often up to 59.6 µM), inactives show top-dose activity, negative = inhibition, actives largely listed as inhibitors; further: potency means the concentration at half of the fitted maximal effect; on the % scale 0 is the no-effect control and ±100 the full control effect; nearly all actives have a fitted effect of over 55% in size
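40 nM FBPA preincubated 10 min at RT with compound (up to 57.5 uM final), then substrate plus GAPDH/TPI/NAD/arsenate coupling and diaphorase/resazurin added. Fluorescence read after 20 min at RT, 525/598 nm.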
Sm TGR block = blocks Schistosoma mansoni thioredoxin glutathione reductase; AID 485364; Q962Y6; Potency, µM (top dose mostly 114 µM), inactives show at the highest dose activity change, negative = inhibition, hits mostly inhibitors; hit rate 3% among 360,000; purified TGR, DTNB reduction, TNB absorbance 405 nm; further: potency means the concentration at half of the fitted maximal effect; on the % scale 0 is the no-effect control and ±100 the full control effect; nearly all actives have a fitted effect of over 60% in size
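First, TGR (20 nM dispensed) and NADPH were mixed with compound. Second, a 15 min room-temperature incubation followed. Third, further NADPH and then DTNB were added to start the reaction. Finally, TNB absorbance was monitored kinetically.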
TbPYK inhibitor = blocks Trypanosoma brucei pyruvate kinase | Potency, µM (series often up to 76.8 µM), for the others: at the highest dose activity, negative = inhibition, usual class: inhibitors | Q57TT1 | hit rate 0.12% among 410,000 | AID 624173 | TbPYK enzyme, Kinase-Glo Plus ATP luminescence, 45 min; further: potency means the concentration at half of the fitted maximal effect; on the % scale 0 is the no-effect control and ±100 the full control effect; nearly all actives have a fitted effect of over 50% in size
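T. brucei PYK with substrate was exposed to pin-transferred compounds across a concentration series, then started with 130 uM ADP (final). After 45 min at room temperature, Kinase-Glo Plus luminescence was read, normalized and curve-fitted.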
Cycloheximide cs = counter-screen for Shiga toxin inhibitors: cycloheximide protein synthesis inhibition | cell reporter, cycloheximide protein synthesis inhibition counterscreen | max response, % | hit rate 12% among 300,000 | AID 2314; in the data active means max response mostly above about 13%, no sharp cut-off; inactive means mostly below about 14%; further: read at 38.3 µM for the half of the compounds with a filed dose; 0% is about no effect
LmPK inh = inhibitors of Leishmania mexicana pyruvate kinase; Q27686; purified LmPK, Kinase-Glo ATP luminescence, 1 h; Potency, µM (series often up to 57.5 µM), without a hit: at the top dose activity change, negative = inhibition, most hits filed as inhibitors; hit rate 0.37% among 290,000; further: potency means the concentration at half of the fitted maximal effect; on the % scale 0 is the no-effect control and ±100 the full control effect
Target sequence (Q27686 whole entry, looked up): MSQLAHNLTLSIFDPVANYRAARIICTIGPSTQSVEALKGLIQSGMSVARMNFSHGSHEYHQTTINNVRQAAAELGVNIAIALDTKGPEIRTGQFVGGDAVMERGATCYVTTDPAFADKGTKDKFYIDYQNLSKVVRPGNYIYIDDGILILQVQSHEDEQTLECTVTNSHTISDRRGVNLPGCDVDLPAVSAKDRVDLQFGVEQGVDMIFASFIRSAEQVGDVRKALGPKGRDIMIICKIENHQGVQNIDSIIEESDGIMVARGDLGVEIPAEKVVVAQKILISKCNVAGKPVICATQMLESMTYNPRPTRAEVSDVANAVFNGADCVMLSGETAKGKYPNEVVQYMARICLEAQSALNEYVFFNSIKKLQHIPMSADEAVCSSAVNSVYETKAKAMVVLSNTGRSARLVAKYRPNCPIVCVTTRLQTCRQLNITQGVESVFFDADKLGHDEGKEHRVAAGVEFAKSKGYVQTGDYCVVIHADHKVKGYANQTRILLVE
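Purified LmPK (0.1 nM) converted ADP (0.1 mM) to ATP with PEP (0.5 mM) in imidazole buffer pH 7.2 with KCl and MgCl2, 1 h at room temperature. ATP was read by Kinase-Glo luminescence; data normalized to uninhibited and no-enzyme controls.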
An asterisk follows results filed as active; u = inconclusive; x = no result shown; [ ] = remark or other dose. Unless noted, the call rests on the fitted dose curve; in most records, active means well fitted curve in the direction sought with a large enough effect; inconclusive means small, poorly fitted or top-dose-only effect, or another doubt; inactive means no such curve, though single readings can be large; an effect the other way counts as inactive or inconclusive.

SMILES	Shiga toxin inh	FBPA Giardia inh	Sm TGR block	TbPYK inhibitor	Cycloheximide cs	LmPK inh
Cc1cc(-c2nc3ccccc3o2)c2ccccc2n1	13.2	-1.0%	11.6%	-8.4%	-2.6	-1.3%
CCOC(=O)c1cc(-c2ccccc2)sc1NC(=O)C(C)(C)C	20.0	1.9%	12.8%	6.7%	-4.4	-6.0%
O=C(Cc1c(F)cccc1Cl)NCCc1c[nH]c2ccccc12	2.0	-5.1%	-9.6%	2.2%	-2.1	0.9%
CCOC(=O)c1c(C)oc2c(F)c(F)c(F)c(F)c2c1=O	3.5	-8.7%	31.6µM*	-2.4%	0.8	-8.6%
Cc1cc(C)nc(NS(=O)(=O)c2ccc(N/C=C/C(=O)c3ccc(Cl)cc3)cc2)n1	19.9	4.8%	-8.2%	5.9%	11.4*	2.9%
Cc1ccc(C(=O)Nc2ccc(F)cc2)o1	32.3*	-1.4%	-14.0%	-10.0%	20.3	-23.1%
Nc1nc(-c2cccs2)c(CC(=O)O)s1	-8.1	-7.0%	39.8µM*	-13.8%	6.5	0.2%
Cc1ccccc1OCCSc1nnc(-c2cccs2)o1	x	x	-1.9%	3.6%	x	x
CCN1CCN(c2nc3c(S(=O)(=O)c4ccc(Br)cc4)nnn3c3ccsc23)CC1	x	x	2.6%	4.5%	x	x
Cc1cc(C)n(CCOC(=O)c2sc3ccccc3c2Cl)n1	51.5	-4.1%	5.4%	-21.3%	18.4*	8.4%
Cc1cc(/C=c2\sc3nc4ccccc4n3c2=O)c(C)n1-c1ccc(C(=O)O)cc1	5.8	-12.5%	-14.0%	-4.2%	9.4	-4.4%
COc1ccc(CCN(Cc2nc3ccccc3c(=O)[nH]2)C(=O)c2ccco2)cc1	12.9	-0.9%	-13.9%	-4.4%	-0.7	1.0%
O=C(COC(=O)CC12CC3CC(CC(C3)C1)C2)Nc1cccnc1Cl	11.4	-0.7%	-1.4%	-2.8%	25.2*	-1.4%
O=C(Nc1ncc2c(n1)-c1ccccc1CC2)c1cccs1	63.7	-28.8%	-17.3%	-3.1%	27.8*	-3.5%
COc1ccc(C(=O)NCC(c2cccnc2)N2CCc3ccccc3C2)cc1OC (centres undefined)	x	x	26.2%	-9.5%	x	x
CN1C(=O)/C(=C\C=C2/CCCN2C)N(C)C1=S	54.4	u	-22.6%	1.9%	22.8*	-3.2%
COc1cccc(-c2noc(-c3ccc(Cl)nc3)n2)c1	83.4*	2.0%	9.9%	1.8%	30.1*	4.2%
Cc1ccc(OCC(=O)N/N=C/C=C/c2ccco2)cc1	-9.6	-12.1%	u	3.6%	-5.1	3.5%
CCC(=O)N1CCc2cc(Br)cc(S(=O)(=O)N(CC)Cc3ccccc3)c21	x	x	5.0%	-0.9%	x	x
NC(=O)c1ccsc1NC(=O)CCc1ccccc1	x	-12.2%	-16.9%	-7.0%	43.9*	-4.5%
O=C(Nc1ccccc1)c1ccsc1	54.3	-0.9%	4.4%	-5.9%	27.0*	-1.9%
C=CCOC(=O)C(C(C)=O)C(NC(=O)OC)c1ccc(F)cc1 (centres undefined)	x	2.3%[12.9 µM]	x	x	x	x
Cc1ccc2c(Cl)c(C(=O)NCCc3ccccc3)sc2c1	123.9*	1.0%	-17.6%	-3.1%	48.2*	-4.6%
Fc1ccc(Br)cc1C1C=C(c2ccc(Br)cc2)Nc2nnnn21 (centres undefined)	x	x	-24.1%	0.7%	x	x
CN(C)/C=C1/C(=O)NC(=O)N(CCNc2ncc(C(F)(F)F)cc2Cl)C1=O	24.4	12.2%	11.2µM*	-7.5%	-3.4	-1.1%
SMILES	Shiga toxin inh	FBPA Giardia inh	Sm TGR block	TbPYK inhibitor	Cycloheximide cs	LmPK inh
CC(=O)N1CCc2cc(S(=O)(=O)NC(Cc3ccccc3)C(=O)Nc3cccc(C)c3)ccc21 (centres undefined)	x	x	-10.3%	-7.2%	x	x
O=c1c2sc3ccccc3c2n(Cc2cccc(C(F)(F)F)c2)c(=O)n1Cc1ccc(F)cc1	x	x	4.5%	5.8%	x	x
Cc1ccc(-c2cn3c(=S)[nH]nc3s2)cc1	-9.2	-9.0%	-15.7%	u	-1.8	2.24µM*
Cc1nc(SCc2cc(=O)c3cccc(F)c3[nH]2)n[nH]1	x	x	0.2%	-0.3%	x	x
CCOc1c2ccoc2nc2c(OC)c(OC)ccc12	17.6	-17.9%	-14.4%	3.2%	17.7*	3.4%
Cc1cccc(OC(=O)c2nc(SCc3ccccc3F)ncc2Cl)c1	x	x	8.7%	-7.8%	x	x
COc1cc(/C=N/NC(=S)Nc2cccc(S(=O)(=O)N(C)C)c2)ccc1O	49.0*	6.1%	-16.1%	-4.2%	29.8*	2.9%
CCOC(=O)N1CCc2c(sc3c2c(=O)n(Cc2ccccc2)c(=O)n3CC(=O)Nc2ccc(F)cc2)C1	x	x	4.7%	-2.9%	x	x
COc1cc(CO)ccc1OCC(=O)N1CCc2ccccc21	24.0*	2.2%	-0.4%	-1.3%	18.6*	-1.1%
CC(=O)OC[C@@H]1O[C@@H](O/N=C2/C[C@@H](O)[C@@H](O)[C@@H]3[C@@H]4C(=O)N(C(C)(C)C)C(=O)[C@H]4CC[C@H]23)[C@H](OC(C)=O)[C@H](OC(C)=O)[C@@H]1OC(C)=O	x	-1.1%[12.9 µM]	x	x	x	x
COc1ccc(NC(=O)COC(=O)Cc2c(F)cccc2Cl)cc1OC	45.7	-9.3%	3.6%	-6.7%	20.5*	14.1%
COc1ccc(NC(=O)c2cccc(-n3c(C)ccc3C)c2)c(OC)c1	40.9	-0.7%	-34.4%	-3.4%	9.3	0.6%
COc1ccc(S(=O)(=O)n2cccc2)cc1	x	x	x	-4.2%	x	x
COC(=O)c1ccc(C(=O)N2CCCC(CNC(=O)c3ccccc3Cl)C2)cc1 (centres undefined)	69.2	3.1%	-7.7%	3.2%	13.3*	2.7%
COc1ccc(-c2coc3cc(O)ccc3c2=O)cc1OC	33.9	3.1%	0.9%	-1.4%	33.8*	-2.9%
O=C(Nc1ccccc1C(=O)N/N=C/c1ccc(F)cc1)c1ccccc1Br	17.3	0.1%	-21.5%	0.7%	17.3*	-13.4%
COc1ccccc1NC(=O)NC(N)=O	-2.0	-1.9%	5.8%	1.0%	3.2	1.1%
c1ccc(Oc2cnc3ccccc3n2)cc1	35.3	-1.7%	-18.9%	4.3%	21.4	-1.4%
CCOC(=O)c1ccc(NC(=O)CSc2nc3c(c(=O)n2C)SC(C)C3)cc1 (centres undefined)	9.5	-3.5%	-7.3%	-4.9%	3.8	7.7%
CC(C)(C)NC(=O)c1ccc(COc2ccc(Cl)cc2Cl)o1	19.1	-2.0%	u	-2.6%	-2.0	3.3%

From PubChem BioAssay
